According to the supplement of paper PMC10849652:
Targets with a hit are over-represented here; the source holds about 7,900 in all. About 0.6% of all pairs of compound and target were hits. A number with no mark means an inactive call.

Tests used:
Assay in all cases: log2 fold change, soluble protein after heating vs DMSO (PISA); higher = thermal stabilisation; K562 cells, 10 uM, 30 min; active = over 0.2 and 3.5 SD of the protein, either way, in both replicates (recomputed)
IRAK-1-4 Inhibitor I = compound: C1COCCN1CCN2C3=CC=CC=C3N=C2NC(=O)C4=CC(=CC=C4)[N+](=O)[O-] [IRAK-1-4 Inhibitor I]
In short: (§1)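 Aliquots of K562 cells (2×10^6 cells/mL) treated with 10 μM compound for 30 min were heated for 3 min over 48°C-58°C. After pooling and extraction in PBS with 0.5% NP-40 at 4°C, soluble protein from a 21,000xg, 90 min spin was quantified by TMTpro 16plex LC-MS/MS with channel sums equalised. Thermal stability is expressed against control samples, from duplicates, as a log2 fold change.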

ibrutinib = compound: C=CC(=O)N1CCC[C@@H](n2nc(-c3ccc(Oc4ccccc4)cc3)c3c(N)ncnc32)C1 [ibrutinib]
In short: as §1

[1] = compound: CC(=O)c1cnc2ccc(-c3cc(Cl)c(O)c(Cl)c3)nc2c1N[C@H]1CC[C@H](CN(C)C)CC1
In short: as §1

ralimetinib = compound: CC(C)(C)Cn1c(N)nc2ccc(-c3[nH]c(C(C)(C)C)nc3-c3ccc(F)cc3)nc21 [ralimetinib]
In short: as §1

[2] = compound: CC(C)(O)CC(=O)NCCn1ccc2ncnc(Nc3ccc(Oc4cccc(C(F)(F)F)c4)c(Cl)c3)c21
In short: as §1

[3] = compound: CC(C)C1=C2N=C(C=C(N2N=C1)NCC3=CC=CC=C3)NCCCCCCN
In short: as §1

[4] = compound: CC(C)C[C@@H](C=O)NC(=O)[C@H](CC(C)C)NC(=O)[C@H](CC(C)C)NC(=O)OCc1ccccc1
In short: as §1

pinometostat = compound: CC(C)N(C[C@H]1O[C@@H](n2cnc3c(N)ncnc32)[C@H](O)[C@@H]1O)[C@H]1C[C@@H](CCc2nc3cc(C(C)(C)C)ccc3[nH]2)C1 [pinometostat]
In short: as §1

[5] = compound: CC1=C(C(CC(=O)N1)C2=CC=C(C=C2)C(F)(F)F)C(=O)NC3=C(C=C4C(=C3)C=NN4)F
In short: as §1

[6] = compound: CC1=C(C2=C(C=C1)C(=O)C3=CC=CC=C3N2CCCN)C
In short: as §1

[7] = compound: CC1=C(C=C(C=C1)NC(=O)C2=CC(=CC=C2)C(C)(C)C#N)NC3=CC4=C(C=C3)N=CN(C4=O)C
In short: as §1

[8] = compound: CC1=C(C=C(C=C1)NC(=O)C2=CC(=CC=C2)N(C)C)NC(=O)C3=CC=C(C=C3)O
In short: as §1

[9] = compound: CC1=CC=C(C=C1)SC2=C3C=C(SC3=CN=C2)C(=O)N
In short: as §1

[10] = compound: CC1=NC(=CC=C1)C2=C(N=C(N2)C(C)(C)C)C3=CC4=NC=CN=C4C=C3
In short: as §1

Nexturastat A = compound: CCCCN(Cc1ccc(C(=O)NO)cc1)C(=O)Nc1ccccc1 [Nexturastat A]
In short: as §1

vemurafenib = compound: CCCS(=O)(=O)Nc1ccc(F)c(C(=O)c2c[nH]c3ncc(-c4ccc(Cl)cc4)cc23)c1F [vemurafenib]
In short: as §1

[11] = compound: CCCS(=O)(=O)Nc1ccc(F)c(C(=O)c2c[nH]c3ncc(Cl)cc23)c1F
In short: as §1

[12] = compound: CCCc1cc(C)[nH]c(=O)c1CNC(=O)c1cc(-c2ccnc(N3CCN(C)CC3)c2)cc2c1cnn2C(C)C
In short: as §1

givinostat = compound: CCN(CC)Cc1ccc2cc(COC(=O)Nc3ccc(C(=O)NO)cc3)ccc2c1 [givinostat]
In short: as §1

barasertib = compound: CCN(CCCOc1ccc2c(Nc3cc(CC(=O)Nc4cccc(F)c4)[nH]n3)ncnc2c1)CCOP(=O)(O)O [barasertib]
In short: as §1

UniProt P04049, sequence (P04049 whole entry, looked up): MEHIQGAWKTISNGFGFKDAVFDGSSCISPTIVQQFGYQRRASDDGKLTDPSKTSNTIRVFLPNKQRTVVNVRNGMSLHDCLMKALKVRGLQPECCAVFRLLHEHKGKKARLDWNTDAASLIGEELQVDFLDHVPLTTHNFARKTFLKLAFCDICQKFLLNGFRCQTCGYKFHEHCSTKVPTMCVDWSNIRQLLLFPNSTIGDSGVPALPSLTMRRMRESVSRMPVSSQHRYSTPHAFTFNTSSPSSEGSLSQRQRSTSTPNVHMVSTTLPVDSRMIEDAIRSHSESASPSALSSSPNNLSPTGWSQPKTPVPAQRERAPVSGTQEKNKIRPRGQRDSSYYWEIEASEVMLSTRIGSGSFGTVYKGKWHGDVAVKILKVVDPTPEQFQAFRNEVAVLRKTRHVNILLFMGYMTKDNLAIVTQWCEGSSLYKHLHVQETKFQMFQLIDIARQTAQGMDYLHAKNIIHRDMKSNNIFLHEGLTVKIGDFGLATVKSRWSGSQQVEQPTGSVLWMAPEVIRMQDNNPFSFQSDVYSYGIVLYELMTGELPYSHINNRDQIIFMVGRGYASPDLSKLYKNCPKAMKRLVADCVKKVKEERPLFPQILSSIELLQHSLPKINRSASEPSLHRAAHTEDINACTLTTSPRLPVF
UniProt Q9H2X9, sequence (Q9H2X9 whole entry, looked up): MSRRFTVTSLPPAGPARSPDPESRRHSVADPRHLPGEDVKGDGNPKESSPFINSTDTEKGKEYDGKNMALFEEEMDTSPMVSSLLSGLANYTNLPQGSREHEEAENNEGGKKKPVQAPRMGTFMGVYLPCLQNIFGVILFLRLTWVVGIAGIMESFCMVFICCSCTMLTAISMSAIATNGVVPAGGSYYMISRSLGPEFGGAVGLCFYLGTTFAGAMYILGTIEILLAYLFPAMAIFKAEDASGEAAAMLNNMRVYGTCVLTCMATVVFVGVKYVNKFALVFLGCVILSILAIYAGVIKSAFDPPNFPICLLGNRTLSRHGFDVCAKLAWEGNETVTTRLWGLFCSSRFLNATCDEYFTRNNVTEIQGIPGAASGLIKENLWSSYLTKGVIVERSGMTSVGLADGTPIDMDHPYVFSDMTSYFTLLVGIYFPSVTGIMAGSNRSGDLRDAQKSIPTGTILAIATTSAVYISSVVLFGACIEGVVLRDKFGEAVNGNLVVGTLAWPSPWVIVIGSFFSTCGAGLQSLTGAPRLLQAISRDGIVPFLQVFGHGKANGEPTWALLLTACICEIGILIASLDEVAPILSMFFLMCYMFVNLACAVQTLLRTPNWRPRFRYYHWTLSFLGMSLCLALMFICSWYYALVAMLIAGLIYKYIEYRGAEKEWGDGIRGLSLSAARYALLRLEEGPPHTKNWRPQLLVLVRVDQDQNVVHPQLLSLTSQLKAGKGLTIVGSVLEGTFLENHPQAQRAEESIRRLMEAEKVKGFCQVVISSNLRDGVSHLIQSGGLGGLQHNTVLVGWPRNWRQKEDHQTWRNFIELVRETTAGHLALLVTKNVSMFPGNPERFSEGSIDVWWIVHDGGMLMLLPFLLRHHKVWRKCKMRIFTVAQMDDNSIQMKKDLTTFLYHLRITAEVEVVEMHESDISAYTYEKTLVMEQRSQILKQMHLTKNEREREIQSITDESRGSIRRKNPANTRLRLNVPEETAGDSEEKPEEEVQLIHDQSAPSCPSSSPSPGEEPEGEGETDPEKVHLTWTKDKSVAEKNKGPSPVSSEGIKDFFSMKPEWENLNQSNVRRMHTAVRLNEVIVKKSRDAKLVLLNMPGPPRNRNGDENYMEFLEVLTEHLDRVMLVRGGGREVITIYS
UniProt Q9NSI8, sequence (Q9NSI8 whole entry, looked up): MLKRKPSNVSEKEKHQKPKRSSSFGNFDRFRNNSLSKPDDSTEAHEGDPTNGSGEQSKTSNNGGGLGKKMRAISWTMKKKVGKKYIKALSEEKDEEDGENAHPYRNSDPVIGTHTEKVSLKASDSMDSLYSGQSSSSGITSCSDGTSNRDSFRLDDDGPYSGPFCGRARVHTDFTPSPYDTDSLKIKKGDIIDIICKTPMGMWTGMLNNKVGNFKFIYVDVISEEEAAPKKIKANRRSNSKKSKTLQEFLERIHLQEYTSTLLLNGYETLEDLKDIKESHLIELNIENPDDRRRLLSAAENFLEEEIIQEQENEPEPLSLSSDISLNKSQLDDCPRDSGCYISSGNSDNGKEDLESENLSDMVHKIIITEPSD
UniProt Q9Y6Y8, sequence (Q9Y6Y8 whole entry, looked up): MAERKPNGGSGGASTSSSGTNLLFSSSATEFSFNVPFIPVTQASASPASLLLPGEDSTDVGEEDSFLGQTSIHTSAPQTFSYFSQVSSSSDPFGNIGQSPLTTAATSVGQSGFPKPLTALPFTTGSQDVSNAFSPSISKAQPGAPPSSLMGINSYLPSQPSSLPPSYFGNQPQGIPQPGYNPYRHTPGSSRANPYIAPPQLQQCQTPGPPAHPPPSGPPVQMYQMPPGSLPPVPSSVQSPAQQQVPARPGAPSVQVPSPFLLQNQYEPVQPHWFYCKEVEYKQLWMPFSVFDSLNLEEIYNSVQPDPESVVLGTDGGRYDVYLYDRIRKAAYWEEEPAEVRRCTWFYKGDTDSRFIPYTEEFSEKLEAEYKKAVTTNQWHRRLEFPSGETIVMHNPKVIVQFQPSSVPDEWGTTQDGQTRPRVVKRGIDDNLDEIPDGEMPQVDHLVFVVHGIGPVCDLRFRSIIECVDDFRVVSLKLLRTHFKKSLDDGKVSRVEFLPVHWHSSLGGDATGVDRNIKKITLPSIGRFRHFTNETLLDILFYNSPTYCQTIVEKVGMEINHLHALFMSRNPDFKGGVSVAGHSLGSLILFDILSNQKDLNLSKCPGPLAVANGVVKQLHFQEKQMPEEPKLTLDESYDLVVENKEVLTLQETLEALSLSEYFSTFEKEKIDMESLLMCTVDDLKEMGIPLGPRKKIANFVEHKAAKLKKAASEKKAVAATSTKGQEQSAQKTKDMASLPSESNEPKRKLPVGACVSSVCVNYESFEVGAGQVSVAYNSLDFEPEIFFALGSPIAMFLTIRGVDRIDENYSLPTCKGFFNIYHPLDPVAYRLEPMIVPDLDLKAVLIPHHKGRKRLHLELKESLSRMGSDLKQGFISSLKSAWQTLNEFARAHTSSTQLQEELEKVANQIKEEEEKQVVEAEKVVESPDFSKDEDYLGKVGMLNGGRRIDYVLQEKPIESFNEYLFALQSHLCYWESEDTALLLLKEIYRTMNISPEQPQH
UniProt Q01196, sequence (Q01196 whole entry, looked up): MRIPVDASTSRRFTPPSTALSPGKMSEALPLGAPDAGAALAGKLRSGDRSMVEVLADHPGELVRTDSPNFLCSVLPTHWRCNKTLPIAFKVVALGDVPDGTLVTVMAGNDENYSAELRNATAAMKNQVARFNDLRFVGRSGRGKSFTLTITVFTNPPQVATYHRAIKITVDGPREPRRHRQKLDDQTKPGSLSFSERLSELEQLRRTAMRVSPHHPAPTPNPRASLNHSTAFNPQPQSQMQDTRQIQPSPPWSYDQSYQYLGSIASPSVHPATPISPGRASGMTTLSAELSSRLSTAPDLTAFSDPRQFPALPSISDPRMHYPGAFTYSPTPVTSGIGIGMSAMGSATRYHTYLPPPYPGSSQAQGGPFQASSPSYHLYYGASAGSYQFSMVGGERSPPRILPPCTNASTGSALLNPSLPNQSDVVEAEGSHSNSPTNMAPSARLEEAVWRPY
UniProt Q9NW64, sequence (Q9NW64 whole entry, looked up): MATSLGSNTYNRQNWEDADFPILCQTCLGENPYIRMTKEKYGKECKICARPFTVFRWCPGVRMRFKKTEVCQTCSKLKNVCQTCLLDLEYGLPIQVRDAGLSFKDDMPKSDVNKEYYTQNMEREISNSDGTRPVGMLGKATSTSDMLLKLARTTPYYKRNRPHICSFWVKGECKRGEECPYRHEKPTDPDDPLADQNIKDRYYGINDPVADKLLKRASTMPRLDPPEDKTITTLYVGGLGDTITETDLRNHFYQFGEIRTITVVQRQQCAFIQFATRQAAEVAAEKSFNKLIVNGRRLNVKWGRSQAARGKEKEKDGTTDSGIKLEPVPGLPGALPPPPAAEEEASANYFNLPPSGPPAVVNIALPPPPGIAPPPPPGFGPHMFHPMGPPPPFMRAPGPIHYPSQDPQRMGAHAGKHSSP
UniProt Q86UA6, sequence (Q86UA6 whole entry, looked up): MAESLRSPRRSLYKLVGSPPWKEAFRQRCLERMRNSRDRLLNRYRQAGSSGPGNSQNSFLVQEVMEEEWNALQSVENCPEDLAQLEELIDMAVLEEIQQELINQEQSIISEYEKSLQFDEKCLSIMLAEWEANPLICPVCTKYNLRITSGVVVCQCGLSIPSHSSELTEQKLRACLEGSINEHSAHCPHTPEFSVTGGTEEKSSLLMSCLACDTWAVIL
UniProt Q15050, sequence (Q15050 whole entry, looked up): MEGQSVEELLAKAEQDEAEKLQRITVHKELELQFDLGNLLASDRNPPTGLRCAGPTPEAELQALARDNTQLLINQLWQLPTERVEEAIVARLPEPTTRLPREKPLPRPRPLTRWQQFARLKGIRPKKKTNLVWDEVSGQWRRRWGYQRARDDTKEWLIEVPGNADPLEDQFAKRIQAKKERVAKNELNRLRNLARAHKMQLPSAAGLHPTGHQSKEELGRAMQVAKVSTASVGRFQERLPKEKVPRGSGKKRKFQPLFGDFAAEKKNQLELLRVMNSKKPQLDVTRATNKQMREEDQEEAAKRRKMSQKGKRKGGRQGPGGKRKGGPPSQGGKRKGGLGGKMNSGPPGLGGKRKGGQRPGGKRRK
UniProt Q9BWJ5, sequence (Q9BWJ5 whole entry, looked up): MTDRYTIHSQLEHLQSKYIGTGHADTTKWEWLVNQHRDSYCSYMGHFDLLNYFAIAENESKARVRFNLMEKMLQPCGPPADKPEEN

Target | log2 fold change (IRAK-1-4 Inhibitor I) | log2 fold change (ibrutinib) | log2 fold change [1] | log2 fold change (ralimetinib) | log2 fold change [2] | log2 fold change [3] | log2 fold change [4] | log2 fold change (pinometostat) | log2 fold change [5] | log2 fold change [6] | log2 fold change [7] | log2 fold change [8] | log2 fold change [9] | log2 fold change [10] | log2 fold change (Nexturastat A) | log2 fold change (vemurafenib) | log2 fold change [11] | log2 fold change [12] | log2 fold change (givinostat) | log2 fold change (barasertib)
SEC31A (UniProt O94979) | -0.076 | -0.11 | 0.005 | 0.028 | -0.054 | -0.008 | 0.033 | 0.071 | 0.016 | 0.095 | -0.053 | -0.052 | 0.015 | 0.019 | 0.102 | 0.054 | 0.064 | -0.032 | 0.098 | 0.052
RAF1 isoform 2 (UniProt P04049) | -0.038 | -0.058 | -0.263 | -0.054 | -0.072 | -0.12 | 0.066 | 0.29 | – | 0.09 | 0.317 | 0.056 | 0.078 | -0.043 | 0.077 | 0.17 | 0.438 | -0.113 | 0.016 | 0.044
RRS1 (UniProt Q15050) | -0.084 | 0.04 | 0.217 | 0.118 | 0.229 | 0.312 | 0.067 | 0.297 | -0.11 | -1 (active) | 0.024 | 0.021 | -0.043 | -0.163 | 0.31 | -0.174 | -0.03 | 0.104 | 0.093 | -0.101
SLC12A5 (UniProt Q9H2X9) | -0.024 | -0.006 | -0.101 | – | 0.14 | 0.052 | – | -0.113 | – | 0.047 | 0.074 | – | 0.108 | 0.198 | 0.001 | -0.105 | 0.081 | -0.018 | 0.016 | -0.004
RUNX1 isoform 8 (UniProt Q01196) | -0.102 | 0.058 | -0.207 | -0.043 | -0.138 | -0.184 | 0.082 | 0.069 | 0.076 | – | 0.236 | 0.018 | 0.059 | -0.045 | -0.231 | -0.026 | 0.046 | 0.088 | 0.076 | -0.058
SEC23IP (UniProt Q9Y6Y8) | -0.007 | -0.023 | -0.048 | -0.004 | -0.119 | -0.252 (active) | 0.006 | 0.032 | 0.059 | -0.011 | 0.016 | 0.041 | 0.041 | 0.012 | 0.022 | 0.051 | 0.056 | 0.024 | 0.047 | 0.016
SERINC1 (UniProt Q9NRX5) | 0 | 0.023 | 0 | -0.106 | -0.235 | -0.568 (active) | 0.095 | -0.022 | 0.038 | 0 | 0.044 | -0.048 | 0.372 | -0.021 | 0.053 | -0.083 | -0.018 | -0.874 (active) | 0.05 | 0.002
RPAIN isoform 8 (UniProt Q86UA6) | -0.022 | 0.034 | -0.124 | -0.048 | 0.048 | – | -0.221 | 0.011 | – | -0.168 | 0.009 | 0.038 | -0.098 | 0.136 | -0.017 | -0.062 | 0.042 | – | – | 0.029
SF3B5 (UniProt Q9BWJ5) | 0.055 | 0.127 | -0.067 | – | -0.224 | 0.118 | – | 0.045 | 0.011 | 0.156 | 0.003 | – | 0.072 | 0.111 | 0.042 | -0.055 | -0.027 | -0.009 | 0.129 | -0.12
SHROOM2 (UniProt Q13796) | 0.236 | 0.065 | 0.137 | – | 0.009 | 0.155 | – | -0.182 | -0.015 | 0.072 | -0.104 | – | 0.011 | -0.206 | 0.763 (active) | -0.078 | -0.179 | -0.207 | 0.238 | 0.071
SAMSN1 isoform 3 (UniProt Q9NSI8) | 0.028 | -0.021 | -0.125 | -0.016 | -0.034 | -0.095 | 0.041 | 0.014 | 0.023 | 0.008 | 0.014 | -0.011 | 0.029 | 0.017 | -0.027 | -0.001 | 0.029 | 0 | 0.02 | 0.042
RBM22 (UniProt Q9NW64) | 0.014 | -0.032 | 0.029 | 0.048 | 0.071 | 0.068 | 0.104 | 0.015 | 0.041 | 0.124 | -0.049 | 0.031 | -0.056 | -0.014 | 0.052 | 0.003 | -0.004 | -0.038 | 0.018 | -0.006
RAB3IL1 (UniProt E9PK89) | -0.012 | -0.021 | -0.006 | -0.018 | -0.127 | -0.032 | 0.006 | 0.017 | 0.08 | -0.005 | -0.069 | -0.037 | 0 | 0.061 | -0.111 | -0.08 | -0.053 | – | 0.278 | -0.014
RAC3 (UniProt P60763) | 0.115 | 0.022 | 0.104 | -0.008 | 0.032 | 0.082 | -0.009 | -0.081 | 0.003 | 0.102 | 0.025 | -0.021 | 0.084 | -0.004 | -0.042 | 0.006 | -0.006 | -0.044 | -0.037 | -0.015
SCYL3 isoform 2 (UniProt Q8IZE3) | 0.087 | 0.02 | -0.002 | -0.043 | -0.063 | -0.052 | -0.002 | 0.054 | 0.013 | -0.146 | – | -0.061 | -0.002 | 0.005 | 0.004 | 0.008 | 0.022 | -0.01 | 0.012 | -0.012
RMDN2 isoform 2 (UniProt Q96LZ7) | 0.034 | – | – | 0.095 | – | – | 0.137 | 0.025 | -0.192 | – | – | -0.022 | – | -0.127 | – | 0.217 | – | -0.196 | – | –
RBM6 (UniProt P78332) | 0.146 | – | -0.208 | – | – | – | – | -0.09 | -0.19 | -0.16 | -0.009 | – | -0.056 | 0.092 | – | – | 0.031 | -0.079 | – | –
